The record followed here is PubChem BioAssay (NCI).

SMILES strings stand for the structures. About 83,000 compounds went through this panel and 20% of them were active in at least one assay; those are over-represented in the sample as a whole.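 Cell lines were cultured in 96-well plates, exposed to a single compound concentration, and assessed for percent growth 48 hours later.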 A number with no mark means an inactive call. Activity calls are given as the source filed them. How the source made its calls: active means growth percent below 10; inactive means the rest.

For one assay, the system named is K-562 leukemia. In words: NCI-60 one-dose screen, 48 h (100 = growth as untreated, 0 = no growth, -100 = all killed). As to conditions: 10 µM.
As to `O=C(Nc1ccc(I)cc1F)c1cc(-c2ccc(F)cc2F)ccc1O`, the growth is 7.69% (active).

In the case of `CN1CCN(c2ccc(C(=O)/C=C/c3ccc(C#N)cc3)cc2)CC1`, the growth is 7.48% (active).

`Cc1ccc([N+](=O)[O-])c(C(=O)Nc2ccc(-c3ccc4c(c3)NC(=O)/C4=C\c3ccc[nH]3)cc2)c1`: the growth was 28%.

As to `CN1CCO/C1=C(/NC(=O)c1ccc(Cl)cc1)[P+](c1ccccc1)(c1ccccc1)c1ccccc1`, the growth is 50.3%.

For the molecule `CNCc1cccc2c1OCCCCCC[C@@](C)(O)CC1(CC1)S(=O)(=O)c1ccc(cc1)-c1cnc(N)c(n1)C(=O)N2`, the growth is -37.5% (active).

`Cc1cccc(NC(=O)CSc2nc3ccc(F)cc3c(=O)n2-c2ccc(Cl)cc2)c1C`: the growth is 84.3%.

As to `CC(=O)OC[C@@]1(C)C2CC[C@]3(C)C(CC=C4C5CC(C)(C)CC[C@]5(C(=O)Nc5ccccc5)CC[C@]43C)[C@@]2(C)C[C@@H](OC(C)=O)[C@@H]1OC(C)=O` (some centres undefined), the growth was 12.7%.

In the case of `CC1=C2C(=C[C@@](C)(COCOCCCl)[C@@H]2O)C(=O)[C@](C)(O)C12CC2`, the growth is 8.32% (active).

On to `CCN1CCN(Cc2ccc(NC(=O)c3cccc(-n4cc(-c5ccc(NC(C)=O)nc5)nn4)c3)cc2C(F)(F)F)CC1`, for which the growth was -28.4% (active).

Consider `O=C(c1ccc(O)cc1)C1[C@H](c2ccc(Br)cc2)[C@@H](c2ccccc2)NC12C(=O)Nc1ccccc12` (some centres undefined), for which the growth is 35.3%.

Turning to `Nc1nnc(-c2c[nH]c3ccc(F)cc23)c(-c2c[nH]c3ncccc23)n1`, the growth is 31.9%.

For `O=C(c1ccc(Cl)cc1)C1[C@H](c2ccccc2Br)[C@@H](c2ccccc2)NC12C(=O)Nc1ccc(Cl)cc12` (some centres undefined), the growth was 7.94% (active).

As to `Cc1ccc(NCC(=O)Nn2c(COc3ccccc3)nc3ccccc3c2=O)cc1`, the growth is 88.2%.

On to `NS(=O)(=O)c1ccc(N=Nc2c(O)n(CC(=O)Nc3ccccc3Br)c3ccccc23)cc1`, for which the growth was 27.2%.

Consider `CN(C(=O)c1ccc(C(F)(F)F)cc1C(F)(F)F)c1sc2c(c1C#N)CCC(=O)C2`, for which the growth is 6.49% (active).

As for `CC(C)(C)Nc1nc2cc(Cl)c(Cl)cc2nc1S(C)(=O)=O`, the growth is -5.97% (active).

Consider `Cc1ccc(/C(N)=N/c2sc(-c3ccccc3)nc2-c2ccccc2)cc1`, for which the growth is 28.5%.

Take `O=c1cc(-c2ccccc2)oc2cc(OCCCNCc3ccccc3)cc(O)c12`: the growth is -20.1% (active).

Regarding `CCOC(=O)C1NN(c2ccc(S(N)(=O)=O)cc2)c2nc3nc(-c4cccs4)cc(-c4cccs4)c3c(=O)n21` (centres undefined), the growth was 83.3%.

Consider `N#Cc1c(NC(=O)c2ccc(C(F)(F)F)cc2)sc2c1CCC(O)=C2`, for which the growth is 8.86% (active).

For the molecule `COc1ccc2[nH]cc(/C=N/Nc3ccc(Br)cn3)c2c1`, the growth was 9.92% (active).

With `Cc1cc(C(F)(F)F)ccc1C(=O)Nc1sc2c(c1C#N)CCC(=O)C2`, the growth was 2.39% (active).

On to `Cc1ccc(F)cc1N/C=c1\s/c(=C(\C#N)C(=O)Nc2ccccc2)n(-c2ccccc2)c1=O`, for which the growth is 83.4%.

In the case of `CCCn1c(=O)c2[nH]c(-c3ccc(OCc4nc5ccc(C)cc5[nH]4)cc3)nc2n(CCC)c1=O`, the growth is 28.3%.

With `O=C(O)CCCCCCCCCCN1C(=O)/C(=C/c2cnc(-c3ccccc3)s2)SC1=S`, the growth was 23.6%.

Take `O=C1NC(=NC2CCCCCC2)N/C1=C\c1ccc2ncoc2c1`: the growth was 38.1%.

Turning to `COc1ccc2[nH]c(=O)c(CSc3cccc(N)c3)cc2c1`, the growth is 15.6%.

For `O=C(c1ccc(Cl)cc1)C1[C@H](c2ccc(Br)cc2)[C@@H](c2ccccc2)NC12C(=O)Nc1ccc(Cl)cc12` (some centres undefined), the growth was -31.2% (active).

Turning to `C=CC(=O)Nc1ccc(C(=O)/C=C/c2ccc(N(C)CCF)cc2)c(O)c1`, the growth is 9.77% (active).

For the molecule `COc1cccc(/C=C2\N=C(C)N(CCc3ccc(S(N)(=O)=O)cc3)C2=O)c1`, the growth is 99.9%.

Take `N#Cc1c(NC(=O)c2ccc(C(F)(F)F)cc2)sc2c1CCC(=O)C2`: the growth is 7.26% (active).

Consider `COc1cc2oc(-c3cccc(C(=O)Nc4ccc(Cl)cc4)c3)cc(=O)c2c(OCCNC(=O)CNC(=O)OC(C)(C)C)c1OC`, for which the growth is 46%.

As to `Cc1ccc(C(=O)NNC(=O)CSc2nc3ccccc3c(=O)[nH]2)cc1`, the growth is 97.6%.

Regarding `Brc1ccc(/C=N/Nc2ncnc3sc4c(c23)CCN(Cc2ccccc2)C4)cc1`, the growth is 20.9%.

For the molecule `Cc1cc2nc3c4ccccc4n(CCO)c3nc2cc1C`, the growth was 74.4%.

Regarding `O=C1NC(=NC23CC4CC(CC(C4)C2)C3)N/C1=C\c1ccc2ncccc2n1`, the growth is 13.6%.

Take `CN1CCN(Cc2ccc(C(=O)Nc3cccc(Nc4ccc5cc(O)ccc5n4)c3)cc2C(F)(F)F)CC1`: the growth is -55.8% (active).

For the next assay, the system named is MALME-3M melanoma. The assay is described as above. As to conditions: 10 µM.
As to `O=C(Nc1ccc(I)cc1F)c1cc(-c2ccc(F)cc2F)ccc1O`, the growth is -21.4% (active).

With `CN1CCN(c2ccc(C(=O)/C=C/c3ccc(C#N)cc3)cc2)CC1`, the growth was 90.4%.

For `Cc1ccc([N+](=O)[O-])c(C(=O)Nc2ccc(-c3ccc4c(c3)NC(=O)/C4=C\c3ccc[nH]3)cc2)c1`, the growth was 55.5%.

On to `CN1CCO/C1=C(/NC(=O)c1ccc(Cl)cc1)[P+](c1ccccc1)(c1ccccc1)c1ccccc1`, for which the growth is 69.2%.

Consider `CNCc1cccc2c1OCCCCCC[C@@](C)(O)CC1(CC1)S(=O)(=O)c1ccc(cc1)-c1cnc(N)c(n1)C(=O)N2`, for which the growth was -75.2% (active).

For `Cc1cccc(NC(=O)CSc2nc3ccc(F)cc3c(=O)n2-c2ccc(Cl)cc2)c1C`, the growth is 65.5%.

As to `CC(=O)OC[C@@]1(C)C2CC[C@]3(C)C(CC=C4C5CC(C)(C)CC[C@]5(C(=O)Nc5ccccc5)CC[C@]43C)[C@@]2(C)C[C@@H](OC(C)=O)[C@@H]1OC(C)=O` (some centres undefined), the growth was 54.3%.

As for `CC1=C2C(=C[C@@](C)(COCOCCCl)[C@@H]2O)C(=O)[C@](C)(O)C12CC2`, the growth was -84.9% (active).

Consider `CCN1CCN(Cc2ccc(NC(=O)c3cccc(-n4cc(-c5ccc(NC(C)=O)nc5)nn4)c3)cc2C(F)(F)F)CC1`, for which the growth is 53.1%.

With `O=C(c1ccc(O)cc1)C1[C@H](c2ccc(Br)cc2)[C@@H](c2ccccc2)NC12C(=O)Nc1ccccc12` (some centres undefined), the growth was 43.6%.

For the molecule `Nc1nnc(-c2c[nH]c3ccc(F)cc23)c(-c2c[nH]c3ncccc23)n1`, the growth is 71.6%.

In the case of `O=C(c1ccc(Cl)cc1)C1[C@H](c2ccccc2Br)[C@@H](c2ccccc2)NC12C(=O)Nc1ccc(Cl)cc12` (some centres undefined), the growth was 51.8%.

For `Cc1ccc(NCC(=O)Nn2c(COc3ccccc3)nc3ccccc3c2=O)cc1`, the growth was 80.8%.

As to `NS(=O)(=O)c1ccc(N=Nc2c(O)n(CC(=O)Nc3ccccc3Br)c3ccccc23)cc1`, the growth is 26.5%.

Consider `CN(C(=O)c1ccc(C(F)(F)F)cc1C(F)(F)F)c1sc2c(c1C#N)CCC(=O)C2`, for which the growth is 99%.

Take `CC(C)(C)Nc1nc2cc(Cl)c(Cl)cc2nc1S(C)(=O)=O`: the growth is -78.5% (active).

For the molecule `Cc1ccc(/C(N)=N/c2sc(-c3ccccc3)nc2-c2ccccc2)cc1`, the growth was 89.2%.

`O=c1cc(-c2ccccc2)oc2cc(OCCCNCc3ccccc3)cc(O)c12`: the growth was -94.3% (active).

In the case of `CCOC(=O)C1NN(c2ccc(S(N)(=O)=O)cc2)c2nc3nc(-c4cccs4)cc(-c4cccs4)c3c(=O)n21` (centres undefined), the growth is 86.1%.

Take `N#Cc1c(NC(=O)c2ccc(C(F)(F)F)cc2)sc2c1CCC(O)=C2`: the growth is 23.2%.

Consider `COc1ccc2[nH]cc(/C=N/Nc3ccc(Br)cn3)c2c1`, for which the growth is 63.9%.

For the molecule `Cc1cc(C(F)(F)F)ccc1C(=O)Nc1sc2c(c1C#N)CCC(=O)C2`, the growth is -82.5% (active).

For the molecule `Cc1ccc(F)cc1N/C=c1\s/c(=C(\C#N)C(=O)Nc2ccccc2)n(-c2ccccc2)c1=O`, the growth is 53%.

As to `CCCn1c(=O)c2[nH]c(-c3ccc(OCc4nc5ccc(C)cc5[nH]4)cc3)nc2n(CCC)c1=O`, the growth is -69% (active).

As to `O=C(O)CCCCCCCCCCN1C(=O)/C(=C/c2cnc(-c3ccccc3)s2)SC1=S`, the growth was 103%.

For the molecule `O=C1NC(=NC2CCCCCC2)N/C1=C\c1ccc2ncoc2c1`, the growth was 66.4%.

As to `COc1ccc2[nH]c(=O)c(CSc3cccc(N)c3)cc2c1`, the growth was 97.1%.

With `O=C(c1ccc(Cl)cc1)C1[C@H](c2ccc(Br)cc2)[C@@H](c2ccccc2)NC12C(=O)Nc1ccc(Cl)cc12` (some centres undefined), the growth is -97.7% (active).

As to `C=CC(=O)Nc1ccc(C(=O)/C=C/c2ccc(N(C)CCF)cc2)c(O)c1`, the growth is -50.1% (active).

For the molecule `COc1cccc(/C=C2\N=C(C)N(CCc3ccc(S(N)(=O)=O)cc3)C2=O)c1`, the growth is 98.2%.

On to `N#Cc1c(NC(=O)c2ccc(C(F)(F)F)cc2)sc2c1CCC(=O)C2`, for which the growth was -54.2% (active).

For `COc1cc2oc(-c3cccc(C(=O)Nc4ccc(Cl)cc4)c3)cc(=O)c2c(OCCNC(=O)CNC(=O)OC(C)(C)C)c1OC`, the growth was 65%.

With `Cc1ccc(C(=O)NNC(=O)CSc2nc3ccccc3c(=O)[nH]2)cc1`, the growth was 91.7%.

With `Brc1ccc(/C=N/Nc2ncnc3sc4c(c23)CCN(Cc2ccccc2)C4)cc1`, the growth is 38.7%.

For the molecule `Cc1cc2nc3c4ccccc4n(CCO)c3nc2cc1C`, the growth was 37.8%.

In the case of `O=C1NC(=NC23CC4CC(CC(C4)C2)C3)N/C1=C\c1ccc2ncccc2n1`, the growth was -41.3% (active).

Take `CN1CCN(Cc2ccc(C(=O)Nc3cccc(Nc4ccc5cc(O)ccc5n4)c3)cc2C(F)(F)F)CC1`: the growth was -88.7% (active).
